Experimental data reported in paper PMC11062922 (Nature Chemical Biology, 2023).
Like-named read-outs stand apart in the source and are kept apart here.

What was measured:
AAK1 = test system: AAK1; design: species or system human, MV4-11 + K-562 + COLO205 + SK-N-BE2 + OVCAR-8; conditions: read-out: apparent Kd, compound concentrations: 100 nM and 1000 nM (sheet 'Samples'), n = 1
BMP2K = test system: BMP2K; design: species or system human, MV4-11 + K-562 + COLO205 + SK-N-BE2 + OVCAR-8; conditions: read-out: apparent Kd, compound concentrations: 100 nM and 1000 nM (sheet 'Samples'), n = 1
Q6ZSR9 = Q6ZSR9 (human, UniProt Q6ZSR9); design: species or system MV4-11 + K-562 + COLO205 + SK-N-BE2 + OVCAR-8; conditions: read-out: apparent Kd, compound concentrations: 100 nM and 1000 nM (sheet 'Samples'), n = 1
Q6ZSR9, sequence (Q6ZSR9 whole entry, looked up): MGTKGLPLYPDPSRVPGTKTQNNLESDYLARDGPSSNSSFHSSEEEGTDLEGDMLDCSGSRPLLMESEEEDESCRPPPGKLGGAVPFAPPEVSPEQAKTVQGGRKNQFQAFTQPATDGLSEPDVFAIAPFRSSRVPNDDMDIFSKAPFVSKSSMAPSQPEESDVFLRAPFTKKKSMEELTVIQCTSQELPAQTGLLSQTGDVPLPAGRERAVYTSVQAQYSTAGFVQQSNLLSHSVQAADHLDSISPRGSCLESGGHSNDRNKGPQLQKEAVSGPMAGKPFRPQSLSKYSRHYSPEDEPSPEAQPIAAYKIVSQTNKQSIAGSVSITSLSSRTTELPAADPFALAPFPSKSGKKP

CLK1 = test system: CLK1; design: species or system human, MV4-11 + K-562 + COLO205 + SK-N-BE2 + OVCAR-8; conditions: read-out: apparent Kd, compound concentrations: 100 nM and 1000 nM (sheet 'Samples'), n = 1
CLK4 = test system: CLK4; design: species or system human, MV4-11 + K-562 + COLO205 + SK-N-BE2 + OVCAR-8; conditions: read-out: apparent Kd, compound concentrations: 100 nM and 1000 nM (sheet 'Samples'), n = 1
CSNK2A1;CSNK2A3 = test system: CSNK2A1;CSNK2A3; design: species or system human, MV4-11 + K-562 + COLO205 + SK-N-BE2 + OVCAR-8; conditions: read-out: apparent Kd, compound concentrations: 100 nM and 1000 nM (sheet 'Samples'), n = 1
CSNK2A2 = test system: CSNK2A2; design: species or system human, MV4-11 + K-562 + COLO205 + SK-N-BE2 + OVCAR-8; conditions: read-out: apparent Kd, compound concentrations: 100 nM and 1000 nM (sheet 'Samples'), n = 1
GAK = test system: GAK; design: species or system human, MV4-11 + K-562 + COLO205 + SK-N-BE2 + OVCAR-8; conditions: read-out: apparent Kd, compound concentrations: 100 nM and 1000 nM (sheet 'Samples'), n = 1
MELK = test system: MELK; design: species or system human, MV4-11 + K-562 + COLO205 + SK-N-BE2 + OVCAR-8; conditions: read-out: apparent Kd, compound concentrations: 100 nM and 1000 nM (sheet 'Samples'), n = 1
PKN1 = test system: PKN1; design: species or system human, MV4-11 + K-562 + COLO205 + SK-N-BE2 + OVCAR-8; conditions: read-out: apparent Kd, compound concentrations: 100 nM and 1000 nM (sheet 'Samples'), n = 1
FLT4 = test system: FLT4; design: species or system human, MV4-11 + K-562 + COLO205 + SK-N-BE2 + OVCAR-8; conditions: read-out: apparent Kd; compound concentrations: 100 nM and 1000 nM (sheet 'Samples'), CATDS: 1.2160517778916E-2; n = 1
GSK3A = test system: GSK3A; design: species or system human, MV4-11 + K-562 + COLO205 + SK-N-BE2 + OVCAR-8; conditions: read-out: apparent Kd; compound concentrations: 100 nM and 1000 nM (sheet 'Samples'), CATDS: 1.8964305572366599E-2; n = 1
GSK3B = test system: GSK3B; design: species or system human, MV4-11 + K-562 + COLO205 + SK-N-BE2 + OVCAR-8; conditions: read-out: apparent Kd; compound concentrations: 100 nM and 1000 nM (sheet 'Samples'), CATDS: 1.5746210655388199E-2; n = 1
NUAK1 = test system: NUAK1; design: species or system human, MV4-11 + K-562 + COLO205 + SK-N-BE2 + OVCAR-8; conditions: read-out: apparent Kd; compound concentrations: 100 nM and 1000 nM (sheet 'Samples'), CATDS: 4.1010981116741001E-2; n = 1
PAK4 = test system: PAK4; design: species or system human, MV4-11 + K-562 + COLO205 + SK-N-BE2 + OVCAR-8; conditions: read-out: apparent Kd; compound concentrations: 100 nM and 1000 nM (sheet 'Samples'), CATDS: 2.1447100630881601E-2; n = 1
PRKAG1 = test system: PRKAG1; design: species or system human, MV4-11 + K-562 + COLO205 + SK-N-BE2 + OVCAR-8; conditions: read-out: apparent Kd; compound concentrations: 100 nM and 1000 nM (sheet 'Samples'), CATDS: 1.1749589380403099E-2; n = 1
RET = test system: RET; design: species or system human, MV4-11 + K-562 + COLO205 + SK-N-BE2 + OVCAR-8; conditions: read-out: apparent Kd; compound concentrations: 100 nM and 1000 nM (sheet 'Samples'), CATDS: 4.4247015083228598E-2; n = 1
SIK2 = test system: SIK2; design: species or system human, MV4-11 + K-562 + COLO205 + SK-N-BE2 + OVCAR-8; conditions: read-out: apparent Kd; compound concentrations: 100 nM and 1000 nM (sheet 'Samples'), CATDS: 1.2903831315266401E-2; n = 1

COC(=O)c1cccc(NC(=O)NC2CCN(c3ccnc(Nc4cc(OC)c(OC)c(OC)c4)n3)C2)c1 (centres unmarked) [GSK1379767A]
potency estimated from few doses (AAK1; CATDS: 0.10680715656565699): 1510 nM

Cc1cc(-c2ccnc(Nc3cccc(C#N)c3)n2)cc(C)c1O [GSK1440913A]
potency estimated from few doses (AAK1; CATDS: 0.22953291556049499): 120 nM | potency estimated from few doses (BMP2K; CATDS: 0.10539472264710199): 564 nM | potency estimated from few doses (Q6ZSR9; CATDS: 0.240078758272596): 111 nM

Cc1ccccc1C1=C(c2cn(C)c3ccccc23)C(=O)NC1=O [RO0317612-000]
potency estimated from few doses (AAK1; CATDS: 0.12392874635964): 1650 nM

c1ccc(-c2n[nH]cc2Nc2ccnc3ccccc23)nc1 [GW694077X]
potency estimated from few doses (AAK1; CATDS: 0.15981280907647699): 22.9 nM | potency estimated from few doses (BMP2K; CATDS: 0.12898106830803699): 31.6 nM | potency estimated from few doses (CLK1; CATDS: 6.3259021647505201E-2): 116 nM | potency estimated from few doses (CLK4; CATDS: 2.8276062957920199E-2): 948 nM | potency estimated from few doses (CSNK2A1;CSNK2A3; CATDS: 2.9027112719044901E-2): 870 nM | potency estimated from few doses (CSNK2A2; CATDS: 2.7289326995804501E-2): 1070 nM | potency estimated from few doses (GAK; CATDS: 2.8408815024035201E-2): 933 nM | potency estimated from few doses (MELK; CATDS: 2.6674495002574999E-2): 1150 nM | potency estimated from few doses (Q6ZSR9; CATDS: 0.16373298432482): 22.1 nM

Cl.Cl.NC(CNC(=O)c1cc(Br)c(-c2ccnc3[nH]ccc23)s1)c1ccccc1.NC(CNC(=O)c1cc(Br)c(-c2ccnc3[nH]ccc23)s1)c1ccccc1 (centres unmarked) [GSK1322949A]
potency estimated from few doses (AAK1; CATDS: 3.1655313708127797E-2): 1070 nM | potency estimated from few doses (BMP2K; CATDS: 4.4675050363511E-2): 552 nM | potency estimated from few doses (CLK4; CATDS: 3.1125873030522201E-2): 1120 nM | potency estimated from few doses (PKN1; CATDS: 2.3359167172179899E-2): 2380 nM | potency estimated from few doses (Q6ZSR9; CATDS: 3.14131871336574E-2): 1090 nM

COc1cc[nH]c1/C=C1\C(=O)Nc2ccc(F)c(C#CC3(O)CCNCC3)c21.Cl [RO0282986-001]
potency estimated from few doses (AAK1; CATDS: 4.4387438114571E-2): 51.7 nM | potency estimated from few doses (BMP2K; CATDS: 9.1500909624849303E-2): 17.8 nM | potency estimated from few doses (CLK1; CATDS: 1.0356916336546E-2): 1160 nM | potency estimated from few doses (CLK4; CATDS: 1.25074250244867E-2): 634 nM | potency estimated from few doses (CSNK2A1;CSNK2A3; CATDS: 1.42353528510114E-2): 450 nM | potency estimated from few doses (CSNK2A2; CATDS: 2.2066768869253801E-2): 173 nM | potency estimated from few doses (FLT4): 687 nM | potency estimated from few doses (GAK; CATDS: 1.5691521545656201E-2): 356 nM | potency estimated from few doses (GSK3A): 235 nM | potency estimated from few doses (GSK3B): 353 nM | potency estimated from few doses (MELK; CATDS: 1.9967026123172499E-2): 211 nM | potency estimated from few doses (NUAK1): 58.6 nM | potency estimated from few doses (PAK4): 183 nM | potency estimated from few doses (PKN1; CATDS: 1.1966323436805501E-2): 720 nM | potency estimated from few doses (PRKAG1): 761 nM | potency estimated from few doses (Q6ZSR9; CATDS: 3.8240338432775099E-2): 65.6 nM | potency estimated from few doses (RET): 52 nM | potency estimated from few doses (SIK2): 581 nM

NCC(NC(=O)c1cc(-c2cn[nH]c2)c(-c2ccnc3[nH]ccc23)s1)c1ccccc1.NCC(NC(=O)c1cc(-c2cn[nH]c2)c(-c2ccnc3[nH]ccc23)s1)c1ccccc1.O=C(O)C(F)(F)F.O=C(O)C(F)(F)F (centres unmarked) [GSK1325775A]
potency estimated from few doses (AAK1; CATDS: 3.6567153264384103E-2): 1070 nM | potency estimated from few doses (BMP2K; CATDS: 3.9732447761342798E-2): 847 nM | potency estimated from few doses (PKN1; CATDS: 2.9340466494355399E-2): 2310 nM | potency estimated from few doses (Q6ZSR9; CATDS: 4.0068531071680201E-2): 829 nM
